PubChem BioAssay (Tox21)
Results filed as inconclusive are left out. The source made the active and inactive calls. The call rests on the fitted dose curve; in most records, active means well fitted cell-killing curve with a large enough effect in the repeat runs; inconclusive means weak or mixed curves, or effect the other way; inactive means no such curve, though single readings can be large or run the other way.

Assay: qHTS assay to identify small molecule antagonists of the sonic hedgehog signaling (Shh) pathway - cell viability counter screen (AID 1259367); further: nearly all actives have a fitted effect of over 55% in size
Conditions: NIH/3T3 Gli1-Luc viability, CellTiter-Fluor, 24 h; series mostly up to 92.4 µM; viability change, negative = cytotoxic: at the top concentration
Text: National Center for Advancing Translational Sciences [NCATS]
NIH Chemical Genomics Center [NCGC]
U.S. Environmental Protection Agency [EPA]
National Institutes of Environmental Health Sciences [NIEHS]
National Toxicology Program [NTP]
U.S. Food and Drug Administration [FDA]
The sonic hedgehog (Shh) pathway is essential for normal embryonic development. Dysregulation of the Shh pathway can cause severe developmental defects in organs. Therefore chemicals that interfere with the pathway are potential developmental toxicants. A cell line designated 3T3Gli1-Luc (DMB/OARSA/CFSAN/FDA, Laurel, MD), a NIH/3T3 derived clone containing stably integrated Gli1-Luc reporter is used to detect chemical interference of the Shh pathway, by changes in the expression of the firefly Luc gene under the control of the Gli1 transcriptional response element. This cell line was used to screen Tox21 libraries for identifying and prioritizing the potential developmental toxicants that interfere Shh pathway. Conditioned medium-stimulated mode was used to screen for chemicals inhibiting Shh signaling. The cytotoxicity of the compounds was tested in parallel by measuring the cell viability using CellTiter-Fluor assay system (Promega, Madison, WI) in the same wells.
Tox21 Assay Protocol Summary:
3T3 Gli1-Luc cells were dispensed at 2,000 per well in 5uL of culture medium into white solid bottom 1536-well plates (Greiner Bio-One, Monroe, NC) using a Multidrop Combi (Thermo Scientific, Waltham, MA) dispenser. The assay plates were incubated at 37 C and 5% CO2 for 4hr, and then 23nL of compounds dissolved in DMSO and positive control were transferred using a Pintool station (Wako, San Diego, CA). The compound transfer was followed by the addition of 1ul conditioned medium or assay buffer using two separate tips of Flying Reagent Dispenser (FRD, Aurora Discovery, San Diego, CA). The assay plates were incubated at 37C and 5% CO2 for 24hr. For viability read, after 23hr of compound treatment, 1uL of CellTiter-Fluor reagent (Promega Corporation, Madison, WI) was added to each well of the assay plates using Flying Reagent Dispenser (FRD, Aurora Discovery, San Diego, CA) and incubated the assay plates at 37C for 1hr. The fluorescence signal was quantified using a ViewLux plate reader (Perkin Elmer, Shelton, CT).
On the % scale 0 is the no-effect control and ±100 the full control effect.

SMILES	viability change, negative = cytotoxic	Potency
CCCCCCC(=O)CCCCCC/C=C/C[C@@H](O)[C@H](O)[C@@](N)(CO)C(=O)O	-0.502% [at 19 µM] (inactive)	–
CCC(=O)c1ccc(Cl)cc1	-1.3% (inactive)	–
O=C(Cl)/C=C/C(=O)Cl	0.621% (inactive)	–
O=c1[nH]oc2c1CCNC2	5.17% [at 42.5 µM] (inactive)	–
ClC(Cl)(Cl)Cl	0.71% (inactive)	–
O=C(O)C(F)(F)C(F)(F)C(F)(F)C(F)(F)C(F)(F)C(F)(F)F	7.12% (inactive)	–
CC#Cc1cc(C)nc(Nc2ccccc2)n1	-8.91% (inactive)	–
N#CN	-8.12% [at 240 µM] (inactive)	–
O=C(NC(=O)c1c(F)cccc1F)Nc1cc(Cl)c(F)c(Cl)c1F	-2.33% (inactive)	–
c1ccc2c(c1)CCNC2	15.9% (inactive)	–
CCOC(=O)NC(C)(C)Cc1ccc(Cl)cc1	1.54% [at 42.5 µM] (inactive)	–
CCN(CCO)CCO	9.24% (inactive)	–
CC(C)(C)C(=O)Cl	4.72% (inactive)	–
CC(C)(O)C(Cl)(Cl)Cl	0.471% [at 42.5 µM] (inactive)	–
CS(=O)(=O)Cl	-1.31% (inactive)	–
CCOC(=O)N(C)N=O	1.04% (inactive)	–
CCCCS(=O)(=O)Cl	2.08% (inactive)	–
C=CCC1(C(C)CC)C(=O)NC(=O)NC1=O (stereo not given)	0.415% [at 42.5 µM] (inactive)	–
CCCCCCCCBr	7.4% (inactive)	–
C=CCN1CC[C@]23CCCC[C@H]2[C@H]1Cc1ccc(O)cc13	-8.74% [at 42.5 µM] (inactive)	–

SMILES	viability change, negative = cytotoxic	Potency
COc1ccccc1OC	3.29% (inactive)	–
COc1cccc([C@@]2(O)CCCC[C@@H]2CN(C)C)c1	0.565% [at 42.5 µM] (inactive)	–
CCCOc1nn(C(=O)NS(=O)(=O)c2ccccc2C(=O)OC)c(=O)n1C	0.831% (inactive)	–
CC[C@@H](CO)NC(=O)[C@@H]1C=C2c3cccc4[nH]cc(c34)C[C@H]2N(C)C1	0.766% [at 42.5 µM] (inactive)	–
O=C1CC(=O)NC(=O)N1	6.32% (inactive)	–
COc1cccc(C=O)c1	0.302% (inactive)	–
C/C(=N\NC(=O)Nc1cc(F)cc(F)c1)c1ncccc1C(=O)O	–	inactive
O=P(O)(O)CN(CP(=O)(O)O)CP(=O)(O)O	–	inactive
CCN[C@@H](C)Cc1ccccc1	-8.96% (inactive)	–
CCNc1nc(NCC)nc(SC)n1	0.122% (inactive)	–
NC(=O)CS(=O)C(c1ccccc1)c1ccccc1 (stereo not given)	4.29% [at 42.5 µM] (inactive)	–
CCSC(=O)Cl	9.64% (inactive)	–
S=C=S	2.87% (inactive)	–
Cn1c(CCCC(=O)O)nc2cc(N(CCCl)CCCl)ccc21	-7.36% [at 42.5 µM] (inactive)	–
CC1=C2[C@H]3OC(=O)[C@@H](C)[C@@H]3CC[C@@]2(C)C=CC1=O	-0.609% [at 42.5 µM] (inactive)	–
Clc1cc2c(cc1Cl)Oc1cc(Cl)c(Cl)cc1O2	1.51% [at 0.349 µM] (inactive)	–
CCN(CC)CCOC(=O)C(O)(c1ccccc1)c1ccccc1	4.29% [at 42.5 µM] (inactive)	–
CN1COCN(Cc2cnc(Cl)s2)/C1=N\[N+](=O)[O-]	0.131% (inactive)	–
N#CN=C1SCCN1Cc1ccc(Cl)nc1	2.63% (inactive)	–
N=C(N)[Se]	-12.9% (inactive)	–
